In the library only some 1.3% were active in any assay of this set; here they are far more common.
EPAC1 antag: antagonists of human EPAC1; AID 720709; EPAC1 GEF assay, Rap1b-BODIPY-GDP exchange fluorescence; 360,000 tested, 0.14% active; Potency, µM (series often up to 115 µM), most hits filed as inhibitors; O95398; also: nearly all actives have a fitted effect of over 50% in size
EPAC2 agonist: agonists of human EPAC2 (RAPGEF4); Q8WZA2; EPAC2 activation, biochemical qHTS; response scale: 100% = 6.5 mM cAMP response; Potency, µM (doses to about 154 µM), usual class: activators; 360,000 tested, 0.079% active; also: nearly all actives have a fitted effect of over 50% in size
Target sequence (Q8WZA2 whole entry, looked up): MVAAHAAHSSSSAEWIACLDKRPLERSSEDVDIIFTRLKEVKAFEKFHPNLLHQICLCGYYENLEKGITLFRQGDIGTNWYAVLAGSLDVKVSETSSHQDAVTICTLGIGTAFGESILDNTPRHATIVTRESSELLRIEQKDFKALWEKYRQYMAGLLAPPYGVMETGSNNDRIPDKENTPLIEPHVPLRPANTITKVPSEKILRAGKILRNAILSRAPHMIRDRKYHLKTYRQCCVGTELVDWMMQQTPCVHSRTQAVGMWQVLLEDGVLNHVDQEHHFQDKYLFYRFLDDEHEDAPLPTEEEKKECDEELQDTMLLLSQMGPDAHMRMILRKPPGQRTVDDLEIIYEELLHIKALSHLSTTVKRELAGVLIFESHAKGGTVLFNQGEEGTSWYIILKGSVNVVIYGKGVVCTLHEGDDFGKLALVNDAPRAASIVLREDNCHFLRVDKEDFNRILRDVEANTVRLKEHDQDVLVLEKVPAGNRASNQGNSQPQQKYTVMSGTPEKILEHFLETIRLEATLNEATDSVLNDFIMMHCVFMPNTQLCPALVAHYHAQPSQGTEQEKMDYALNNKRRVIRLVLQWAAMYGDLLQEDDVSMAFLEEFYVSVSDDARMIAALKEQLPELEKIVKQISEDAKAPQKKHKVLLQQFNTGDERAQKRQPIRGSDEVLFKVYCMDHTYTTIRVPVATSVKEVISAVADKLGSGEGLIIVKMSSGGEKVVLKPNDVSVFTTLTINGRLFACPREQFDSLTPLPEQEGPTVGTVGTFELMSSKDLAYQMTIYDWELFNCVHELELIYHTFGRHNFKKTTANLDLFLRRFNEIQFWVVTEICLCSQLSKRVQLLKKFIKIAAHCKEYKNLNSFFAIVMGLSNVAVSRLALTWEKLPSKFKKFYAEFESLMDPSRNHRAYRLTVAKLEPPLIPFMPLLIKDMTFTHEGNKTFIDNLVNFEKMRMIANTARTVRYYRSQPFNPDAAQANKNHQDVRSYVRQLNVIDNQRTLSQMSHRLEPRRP
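Setup: EPAC2 100 nM, labeled Rap1B complex 250 nM, free GDP 50 uM. Compound titrations pinned in, brief spin, 5 min room temperature incubation. Kinetic fluorescence read over 30 min, normalized to 6.5 mM cAMP.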
EPAC2 antag: EPAC2 (human) antagonism. Q8WZA2. EPAC2 GEF exchange of Rap1B-BODIPY-GDP, fluorescence. Potency, µM (highest dose often 114 µM), hits mostly inhibitors. 360,000 tested, 0.18% active; also: nearly all actives have a fitted effect of over 45% in size
EPAC1 agonist: activates human EPAC1 exchange factor; EPAC1 agonist qHTS, biochemical assay; response scale: 100% = response to 6.5 mM cAMP; Potency, µM (series often up to 154 µM), actives largely listed as activators; 360,000 tested, 0.073% active; AID 720707; O95398; also: nearly all actives have a fitted effect of over 60% in size
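Multi-concentration qHTS readout: loss of Rap1B-bound BODIPY-GDP fluorescence driven by 100 nM EPAC1 with excess GDP (50 uM), monitored kinetically at room temperature; agonist response expressed relative to 6.5 mM cAMP.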
RGS4 inh: inhibitors of human regulator of G protein signaling 4; Potency, µM (top dose mostly 114 µM), hits mostly inhibitors; Transcreener GDP fluorescence polarization, RGS4-accelerated GTP hydrolysis; 390,000 tested, 0.039% active; P49798; AID 504845; also: nearly all actives have a fitted effect of over 75% in size
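MLSMR compounds (23 nl, pin-transferred) preincubated 10 min at room temperature with a 500nM (2x) first reagent, then RGS4 at 900nM (2x) plus Transcreener GDP mix added; fluorescence polarization (620/688 nm) read before and after 90 min at 30 °C.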
BRCA1 expr act: increases BRCA1 expression; AID 624202; MCF7-BRCA1-FFLuc reporter, luminescence, 48 h; response scale: scaled: vehicle 0%, 10 µM genistein 100%; Potency, µM (top dose mostly 46.1 µM), hits mostly activators; 380,000 tested, 1.1% active; also: nearly all actives have a fitted effect of over 80% in size
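Luminescence from a BRCA1-driven firefly luciferase in MCF7 cells was read after 48 h compound exposure at 37 C. Data normalized against DMSO and a 10microM genistein activation control, then curve-fitted across the titration.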
Numbers stand for hits; . = inactive; ? = inconclusive; / = not tested or not shown. Calls follow the shape of the dose curve; as a rule, active = well fitted curve in the direction sought with a large enough effect; inconclusive = small, poorly fitted or top-dose-only effect, or another doubt; inactive = no such curve, though single readings can be large; an effect the other way counts as inactive or inconclusive.

SMILES	EPAC1 antag	EPAC2 agonist	EPAC2 antag	EPAC1 agonist	RGS4 inh	BRCA1 expr act
O=C(CN1CCCN(Cc2ccc(F)cc2Cl)C1=O)NC1CCCCCC1	.	.	.	.	.	.
CCOc1ccc(C(=O)Nc2cccc(-c3ccc(N4CCOCC4)nn3)c2)cc1OCC	.	.	.	.	.	11µM
CC(C)(C)c1ccc(C(=O)C[n+]2ccccc2Cl)cc1	/	/	/	/	/	7.94µM
CC(C)c1ccc(C(O)Cc2nc3ccccc3n2C)cc1 (configuration not stated)	.	.	.	.	.	?
CCOC(=O)/C(C#N)=C\c1ccc(N2CCN(C/C=C/c3ccccc3)CC2)cc1	.	50µM	.	89µM	.	.
N#Cc1cc(C#N)c(N2CCN(c3cccc(Cl)n3)CC2)nc1N	.	.	.	.	.	8.9µM
Cc1ccc(C)c(OCc2cc(C(=O)N3CCN(c4ccccc4)CC3)no2)c1	.	.	.	.	.	7.1µM
Brc1ccc(/C=C/C=N/Nc2nc3ccccc3s2)cc1	.	.	.	.	.	8.9µM
COc1cccc(CNc2ccc(S(=O)(=O)Nc3nccs3)cc2)c1O	.	.	?	.	.	.
CC(C)CCNS(=O)(=O)c1ccc(-c2ccc(S(=O)(=O)NCCC(C)C)cc2)cc1	.	.	.	.	.	.
O=C(NC1CCCCC1)C1COc2ccccc2O1 (configuration not stated)	.	.	.	.	.	.
S=C(NCCc1ccccc1)NC1CCC(NC(=S)NCCc2ccccc2)CC1 (configuration not stated)	.	.	.	.	.	.
COc1cccc(-c2nnc(SCC(=O)N3CCOCC3)o2)c1	.	.	.	.	?	13µM
Cc1ccc(Cn2nc(C)cc2C(=O)Nc2ccc(Cl)cc2)cc1	.	.	.	.	.	.
CCc1cn(C2CC(O)C(CO)O2)c(=O)[nH]c1=O (configuration not stated)	.	.	.	.	.	.
O=C(NC1CCCCCC1)C(=S)NCc1ccccc1	.	.	.	.	?	11.2µM
CCN(CC)C(=O)C(=O)Nc1ccc(F)c(Cl)c1	.	.	.	.	.	8.91µM
O=[N+]([O-])c1cc(-c2ccccc2)cc([N+](=O)[O-])c1O	?	.	56µM	.	.	.
O=C(NCc1ccco1)c1ccc(C(=O)NCc2ccco2)cc1	.	.	.	.	.	.
O=C(CSC(=S)N1CCCCC1)c1ccccc1	.	.	.	.	.	.
O=C(Nc1ccc(Cl)cc1)c1ccc(OCC2CCCO2)cc1 (configuration not stated)	.	.	.	.	.	4.5µM
COc1ccc(CC(=O)O/N=C(\N)c2ccc(OC)cc2)cc1	.	.	.	.	.	?
CSc1ccc(/C=C(\NC(=O)c2ccc(C)cc2)C(=O)Nc2cccc(C)c2)cc1	.	.	.	.	.	.
O=C(N/N=C/c1ccc(O)c(O)c1)c1ccc(CSc2cccc3cccnc23)cc1	35µM	.	.	.	.	.
Cc1ccc(S(=O)(=O)NCc2ccc(C(=O)N(C)CCC#N)cc2)cc1	.	.	.	.	.	.
SMILES	EPAC1 antag	EPAC2 agonist	EPAC2 antag	EPAC1 agonist	RGS4 inh	BRCA1 expr act
CN(CCc1ccccn1)C(=O)CCc1nnc(CCCc2ccccc2)o1	.	.	.	.	.	13µM
Cc1ccc(Cn2nc(C)cc2C(=O)Nc2ccccc2Cl)cc1	.	.	.	.	.	3.98µM
CCCC(=O)Nc1nnc(-c2ccc3c(c2)OCCO3)o1	.	.	.	.	?	6.3µM
Cc1ccc(C)c(S(=O)(=O)/N=C2\C=C(NS(=O)(=O)c3ccccc3)C(=O)c3ccccc32)c1	.	.	?	.	.	.
Cc1coc2c1C(=O)C(=O)c1c-2ccc2c(C)cccc12	79µM	.	.	.	.	.
CCN(CC)c1ccc(/C=C(\C#N)C(N)=O)cc1	.	.	.	.	.	?
COc1ccc(C(=O)COc2ccc(F)cc2)c(O)c1	.	.	.	.	.	11.2µM
Fc1ccc2nc(N3CCOCC3)sc2c1	.	.	.	.	.	11.2µM
Cc1ccc(N/N=C(\C#N)C(=N)N2CCCCCC2)cc1	.	.	.	.	.	.

Screens from PubChem.
